Measurements: PubChem BioAssay (NCATS)
Where “and” joins values, the source holds several entries; their conditions need not be identical. Equal entries are not always repeated. Inconclusive results are not listed. A structure can be active in one record and inactive in another. Calls of active or inactive are those of the source. Calls follow the shape of the dose curve; as a rule, active = well fitted curve in the direction sought with a large enough effect; inconclusive = small, poorly fitted or top-dose-only effect, or another doubt; inactive = no such curve, though single readings can be large; an effect the other way counts as inactive or inconclusive.

Assays:
[1] = system: NIH3T3; assay: qHTS assay to identify novel small-molecules to repurpose for Merkel cell carcinoma treatment (AID 1296009); conditions: MCC and control cell lines, CellTiter-Glo viability, 72 h; also: nearly all actives have a fitted effect of over 60% in size
In short: (§1)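 Dose-response viability screen; 72 hr exposure at 37 degree celsius; CellTiter-Glo added, 10 min room temperature, luminescence read; RLUs scaled between no-cell and DMSO wells.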

[2] = system: SC27B; assay: qHTS profiling for inhibitors of Plasmodium falciparum proliferation (AID 504749); also: nearly all actives have a fitted effect of over 60% in size; also: potency is read from the fitted curve at half-maximal effect; conditions: P. falciparum in erythrocytes, SYBR Green DNA, 72 h; series mostly up to 28.7 µM
In short: (§2)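 Each compound contacts P. falciparum-infected red blood cells for 72 h at 37 C; lysis buffer (Tris, EDTA, saponin, Triton X, SYBR Green I) is added and fluorescence measured next morning; values normalized to controls.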

[3] = system: TAB109; assay: as above; conditions: P. falciparum in erythrocytes, SYBR Green DNA, 72 h; series mostly up to 28.7 µM
In short: as §2

[4] = system: TAB113; assay: as above; conditions: P. falciparum in erythrocytes, SYBR Green DNA, 72 h; series mostly up to 28.7 µM
In short: as §2

[5] = system: TAB165; assay: as above; conditions: P. falciparum in erythrocytes, SYBR Green DNA, 72 h; series mostly up to 28.7 µM
In short: as §2

[6] = system: CRL-7250; assay: Cytotoxic Profiling of Annotated Libraries Using Quantitative High-Throughput Screening (AID 1296008); conditions: Five cell lines viability, CellTiter-Glo ATP luminescence, 48-72 h; max response: active compounds read low; also: nearly all actives have a fitted effect of over 60% in size; also: potency is read from the fitted curve at half-maximal effect; as to max response: % is scaled to controls: 0 for no effect and ±100 for the full control effect
In short: (§3)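 Cells exposed to compounds for 48 or 72 hr at 37 degrees Celsius. Viability read as ATP-coupled luminescence with CellTiter-Glo after 10 min at room temperature.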

[7] = system: HEK293; assay: as above; conditions: Five cell lines viability, CellTiter-Glo ATP luminescence, 48-72 h; max response: active compounds read low
In short: as §3

[8] = system: HaCat; assay: as above; conditions: Five cell lines viability, CellTiter-Glo ATP luminescence, 48-72 h; max response: active compounds read low
In short: as §3

[9] = system: KB-3-1; assay: as above; conditions: Five cell lines viability, CellTiter-Glo ATP luminescence, 48-72 h; max response: active compounds read low
In short: as §3

[10] = system: NIH3T3; assay: as above; conditions: Five cell lines viability, CellTiter-Glo ATP luminescence, 48-72 h; max response: active compounds read low
In short: as §3

[11] = system: MCC-13; assay: qHTS assay to identify novel small-molecules to repurpose for Merkel cell carcinoma treatment (AID 1296009); conditions: MCC and control cell lines, CellTiter-Glo viability, 72 h; series mostly up to 46 µM; also: nearly all actives have a fitted effect of over 60% in size
In short: as §1

[12] = system: MCC-26; assay: as above; conditions: MCC and control cell lines, CellTiter-Glo viability, 72 h; series mostly up to 46 µM
In short: as §1

[13] = system: MKL-1; assay: as above; conditions: MCC and control cell lines, CellTiter-Glo viability, 72 h; series mostly up to 46 µM
In short: as §1

[14] = system: MKL-2; assay: as above; conditions: MCC and control cell lines, CellTiter-Glo viability, 72 h; series mostly up to 46 µM
In short: as §1

[15] = system: UISO; assay: as above; conditions: MCC and control cell lines, CellTiter-Glo viability, 72 h; series mostly up to 46 µM
In short: as §1

[16] = system: WaGa; assay: as above; conditions: MCC and control cell lines, CellTiter-Glo viability, 72 h; series mostly up to 46 µM
In short: as §1

[17] = system: C33A; assay: Primary qHTS to identify gynecologic anti-cancer compounds using libraries of approved drugs and bioactive compounds (AID 1345084); conditions: Gynecologic cancer cell panel viability, ATPlite luminescence, 48 h; series mostly up to 57.5 µM; also: nearly all actives have a fitted effect of over 55% in size; also: potency is read from the fitted curve at half-maximal effect
In short: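 Cell viability after 48 h drug treatment, ATPlite luminescence readout; five doses.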

[18] = system: W2; assay: qHTS profiling for inhibitors of Plasmodium falciparum proliferation (AID 504749); also: nearly all actives have a fitted effect of over 60% in size; also: potency is read from the fitted curve at half-maximal effect; conditions: P. falciparum in erythrocytes, SYBR Green DNA, 72 h; series mostly up to 28.7 µM
In short: as §2

[19] = system: HACAT; assay: qHTS assay to identify novel small-molecules to repurpose for Merkel cell carcinoma treatment (AID 1296009); conditions: MCC and control cell lines, CellTiter-Glo viability, 72 h; at 44.8 µM (top of the series) unless noted; also: nearly all actives have a fitted effect of over 60% in size
In short: as §1

[20] = system: HEK293T; assay: as above; conditions: MCC and control cell lines, CellTiter-Glo viability, 72 h; at 44.8 µM (top of the series) unless noted
In short: as §1

[21] = at 44.8 µM (top of the series) unless noted

CNC[C@H](O)c1ccc(O)c(O)c1
inactive: outcome ([1]; at 17.4 µM (top of the series)) | outcome ([1]; at 92 µM (top of the series))

Oc1ccc(OCc2ccccc2)cc1
inactive: Potency [2] | Potency [3] | Potency [4] | Potency [5] | max response [6] -0.407% and -9.61% | max response [7] -5.94% and -19.5% | max response [8] -14% and -4.74% | max response [9] 45.1% | outcome [9] | outcome [10] | Potency [11] | Potency [12] | Potency [13] | Potency [14] | outcome [1, 21] | Potency [15] | Potency [16] | Potency [17]

CN1CCC(=C2c3ccccc3CCc3sccc32)CC1
inactive: max response [6] -8.84% and -2.17% | outcome [8] | max response [9] -12.2% and -19.3% | max response [10] 2.3% | outcome [10] | outcome [19] | Potency [11] | Potency [12] | Potency [13] | outcome [1, 21] | Potency [15] | Potency [16]
active: Potency [5] 4470 nM | Potency [18] 1510 nM | Potency [7] 26.4 µM and 10.6 µM

CC(C)[C@H](N)C(=O)OCCOCn1cnc2c(=O)[nH]c(N)nc21
inactive: Potency [2] | Potency [3] | Potency [4] | Potency [5] | Potency [18] | max response [6] -3.66% and 1.07% | max response [7] 4.44% | outcome [7] | outcome [8] | outcome [10] | outcome [19] | outcome [20] | Potency [11] | Potency [12] | Potency [13] | Potency [14] | outcome [1, 21] | Potency [15] | Potency [16] | Potency [17]

Cc1cc(=O)c2c(O)c3c(O)cc(=O)c4c3c3c(cc(O)c1c23)C(C)(C)C=4O
active: Potency [2] 1580 nM | Potency [3] 2240 nM | Potency [4] 1580 nM | Potency [5] 1780 nM | Potency [18] 1350 nM | Potency [6] 3.66 µM and 13.2 µM | Potency [7] 2.59 µM and 3.72 µM | Potency [8] 1300 nM | Potency [9] 11.6 µM and 23.5 µM | Potency [17] 3550 nM
inactive: outcome [8] | max response [10] -0.918% | outcome [19] | Potency [11] | Potency [12] | Potency [13] | Potency [14] | Potency [15] | Potency [16]

CNC[C@@H](O)[C@@H](O)[C@H](O)[C@H](O)CO
inactive: Potency [2] | Potency [3] | Potency [4] | Potency [5] | Potency [18] | outcome [6] | outcome [7] | outcome [8] | max response [9] 5.74% | outcome [10] | outcome [19] | outcome [20] | Potency [11] | Potency [12] | Potency [13] | Potency [14] | outcome [1, 21] | Potency [15] | Potency [16]

N[C@@H](Cc1cc(I)c(Oc2cc(I)c(O)c(I)c2)c(I)c1)C(=O)O
inactive: Potency [2] | Potency [3] | Potency [4] | Potency [5] | Potency [18] | max response [6] 0.853% and -3.78% and 2.29% | max response [7] 0.988% and -21.3% and 2.79% | max response [8] -2.11% | outcome [8] | max response [10] -14.5% | outcome [10] | outcome [19] | Potency [11] | Potency [12] | Potency [13] | Potency [14] | outcome [1, 21] | Potency [15] | Potency [16] | Potency [17]

O=C(NCCO[N+](=O)[O-])c1cccnc1
inactive: Potency [2] | Potency [3] | Potency [4] | Potency [5] | Potency [18] | max response [6] -0.661% and -5.95% | outcome [7] | max response [8] 4.19% | outcome [8] | outcome [10] | outcome [19] | outcome [20] | Potency [11] | Potency [13] | Potency [14] | outcome [1, 21] | Potency [15] | Potency [16] | Potency [17]

Cc1ccc(C(=O)c2cc(O)c(O)c([N+](=O)[O-])c2)cc1
inactive: max response [6] -7.14% | outcome [7] | max response [8] -18.7% | outcome [8] | max response [10] 1.41% | outcome [19] | outcome [20] | Potency [11] | Potency [13] | Potency [15] | Potency [16] | Potency [17]

Cc1ccc(Nc2nccc(N(C)c3ccc4c(C)n(C)nc4c3)n2)cc1S(N)(=O)=O
active: Potency [6] 6.51 µM | Potency [7] 11.8 µM | Potency [10] 7.43 µM and 7.31 µM
inactive: max response [8] -13.5% and -50.9% | outcome [8] | outcome [19] | Potency [11] | Potency [13] | Potency [14] | Potency [15] | Potency [16] | Potency [17]
